# According to PubChem BioAssay AID559 (PCMD, 2006):
# Out of some 62,000 compounds screened, about 100 (0.2%) were called active. For the sample, actives were picked, then their nearest neighbours and some compounds at random. Values without a mark were called inactive. Rule as the data show it: active = inhibition above about 20%; inactive = the rest.
# Target: DNA-directed RNA polymerase subunit beta (Escherichia coli (strain K12)) (UniProt P0A8V2)
# Assay: E. coli RNAP inhibitors, biochemical (AID 559);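 also: 0% = enzyme without compound and 100% = no enzyme blank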
# Conditions: fluorescence transcription assay, active compounds read high,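 tested at 10 µM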
# DNA-directed RNA polymerase subunit beta (Escherichia coli (strain K12)), sequence (P0A8V2 whole entry, looked up): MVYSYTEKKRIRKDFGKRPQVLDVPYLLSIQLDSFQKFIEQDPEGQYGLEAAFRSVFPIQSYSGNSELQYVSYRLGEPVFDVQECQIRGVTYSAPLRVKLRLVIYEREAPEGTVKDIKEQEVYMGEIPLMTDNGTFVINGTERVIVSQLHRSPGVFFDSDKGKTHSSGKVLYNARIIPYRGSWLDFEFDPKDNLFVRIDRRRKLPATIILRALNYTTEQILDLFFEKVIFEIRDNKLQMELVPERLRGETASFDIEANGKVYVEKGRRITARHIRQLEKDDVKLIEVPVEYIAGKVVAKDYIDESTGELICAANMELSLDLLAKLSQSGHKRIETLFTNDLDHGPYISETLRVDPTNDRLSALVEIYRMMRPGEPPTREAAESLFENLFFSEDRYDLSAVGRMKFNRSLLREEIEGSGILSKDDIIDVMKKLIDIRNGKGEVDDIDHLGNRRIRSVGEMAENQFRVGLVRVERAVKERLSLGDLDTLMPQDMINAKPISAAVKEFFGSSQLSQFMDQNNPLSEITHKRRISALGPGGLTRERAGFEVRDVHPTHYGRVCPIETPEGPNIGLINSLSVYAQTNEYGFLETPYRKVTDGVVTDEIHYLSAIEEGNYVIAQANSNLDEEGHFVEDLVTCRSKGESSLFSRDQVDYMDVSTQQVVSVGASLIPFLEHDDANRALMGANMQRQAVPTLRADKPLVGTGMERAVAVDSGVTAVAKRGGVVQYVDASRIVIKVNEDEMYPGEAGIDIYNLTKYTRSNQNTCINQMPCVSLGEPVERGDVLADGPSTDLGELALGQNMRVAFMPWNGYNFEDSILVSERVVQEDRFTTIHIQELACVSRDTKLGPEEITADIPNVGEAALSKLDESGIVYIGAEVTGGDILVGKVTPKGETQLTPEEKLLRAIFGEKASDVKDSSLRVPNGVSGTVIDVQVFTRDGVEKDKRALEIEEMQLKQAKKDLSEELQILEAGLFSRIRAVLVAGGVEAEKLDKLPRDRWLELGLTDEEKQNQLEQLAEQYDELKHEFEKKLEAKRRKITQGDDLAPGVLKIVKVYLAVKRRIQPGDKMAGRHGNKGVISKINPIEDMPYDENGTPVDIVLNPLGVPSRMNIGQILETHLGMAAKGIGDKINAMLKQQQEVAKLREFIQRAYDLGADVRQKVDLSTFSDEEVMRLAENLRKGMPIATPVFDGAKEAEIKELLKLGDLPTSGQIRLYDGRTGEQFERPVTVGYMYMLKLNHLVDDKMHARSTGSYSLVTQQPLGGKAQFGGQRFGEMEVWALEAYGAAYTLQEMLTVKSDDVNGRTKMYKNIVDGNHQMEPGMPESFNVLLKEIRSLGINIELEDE
row,Structure (SMILES),inhibition
1,Cn1c(=O)n(C)c2cc(S(=O)(=O)N3CCCc4ccccc43)ccc21,0.45%
2,COc1ccc(N2CCN(C(=O)CSc3ncnc4c3cnn4-c3ccc(OC)cc3)CC2)cc1,3.59%
3,CC1=C(C)CC2C(=O)N(c3cccc4ccccc34)C(=O)C2C1 (stereo not drawn),5.39%
4,Cc1ccc(O)c(NC(=O)COc2cc(C)ccc2C)c1,4.28%
5,CCC(C)(C(=O)NC1CCCC1)N(C(=O)CNC(C)=O)c1ccc(C)cc1 (stereo not drawn),2.29%
6,COCc1cc(C)nc(SCC(=O)Nc2cccc(C)c2)c1C#N,10.2%
7,CN1CCN(CCCNC(=O)c2cc3c(=O)oc4ccccc4c3s2)CC1,7.32%
8,Cc1nc2c(-c3ccccc3)c(C)[nH]n2c(=O)c1Cl,0.3%
9,COCCOC(=O)C1=C(C)NC(=O)NC1c1ccc(Cl)cc1 (stereo not drawn),7.31%
10,C=CCOC(=O)C1=C(C)OC(N)=C(C#N)C1c1ccc(F)cc1 (stereo not drawn),0.25%
11,Cc1ccc(CC2CC(=O)N(c3ccc4c(c3)OCCO4)C2=O)cc1 (stereo not drawn),7.6%
12,NS(=O)(=O)c1cc2c(cc1Cl)NC(C(Cl)Cl)NS2(=O)=O (stereo not drawn),8.21%
13,CCC12CN3CC(CC)(CN(C1)C31C(=O)N(C)c3ccc(C)cc31)C2=O (stereo not drawn),9.74%
14,Cn1c(=O)[nH]c(=O)c2c1nc(N1CCN(CCO)CC1)n2CCSc1nc2ccccc2s1,7.67%
15,CC(=O)Nc1ccc(S(=O)(=O)N2CCN(C3CCCCCCC3)CC2)cc1,4.11%
16,CCC1CCCCN1CCNC(=O)c1[nH]c(C)c(C(C)=O)c1C (stereo not drawn),3.39%
17,O=S(=O)(c1ccc(OCC(O)CN2CCN(c3ccccc3Cl)CC2)cc1)N1CCOCC1 (stereo not drawn),1.46%
18,Cc1cc(C)c(C(=O)CN2C(=O)CCC2=O)cc1C,1.27%
19,O=C(NC1CCCCC1)n1c(=O)oc2cc(S(=O)(=O)N3CCCCC3)ccc21,5.56%
20,COc1ccc(Br)cc1/C=N/n1c(C)nnc1C,11.2%
21,CCC(=O)Nc1cccc(NC(=O)CSc2nnnn2C2CCCC2)c1,9.82%
22,CC(C(=O)N1CCOCC1)N1c2cccc3cccc(c23)S1(=O)=O (stereo not drawn),8.72%
23,NC(=O)C1CCN(C(=O)c2ccc(C(F)(F)F)cc2)CC1,2.29%
24,Cn1c(SCC(=O)Nc2cccc(O)c2)nnc1-c1ccc(S(=O)(=O)N2CCOCC2)cc1,0.17%
25,O=C(Nc1cc(N2CCOCC2)ncn1)NC1(C(F)(F)F)Oc2ccc(Cl)cc2O1 (stereo not drawn),35.4% (active)

row,Structure (SMILES),inhibition
1,Cc1cc(C(=O)COC(=O)CCCN2C(=O)c3ccccc3C2=O)c(C)n1C,4.5%
2,O=CN1CCN(C2CC(=O)N(c3ccc4c(c3)OCO4)C2=O)CC1 (stereo not drawn),-2.9%
3,Cc1cc(NC(=O)CSc2nnc(-c3ccc(Cl)s3)o2)no1,2.94%
4,c1cnn(-c2cc(N3CCOCC3)ncn2)c1,-13.1%
5,CCOC(=O)CC1C(=O)NCCN1C(=O)COc1ccc(Br)cc1C (stereo not drawn),4.26%
6,NC(CSC12CC3CC(CC(C3)C1)C2)C(=O)O (stereo not drawn),4.34%
7,CC(=O)Nc1cccc2c1[n+]([O-])c(C)c(C)[n+]2[O-],-3.37%
8,CCOc1ccccc1Nc1nnc(SCc2ccc(C(=O)OC)o2)s1,3.87%
9,O=C(Nc1ccon1)c1sc2ccccc2c1Cl,-7.58%
10,Cc1oc(-c2ccccc2F)nc1CS(=O)(=O)CC(=O)NCCCN(C)C1CCCCC1,4.54%
11,CCC(C)(NC(=O)c1ccccn1)C(=O)NC1CCCCC1 (stereo not drawn),24.2% (active)
12,CCCN1C(=O)C(NC(C)=O)c2cc(OC)ccc21 (stereo not drawn),8.13%
13,Cc1ccc(Cn2c(NC(=O)c3ccco3)nc3ccccc32)cc1,3.14%
14,COc1ccc(CNC(=O)c2c(C)cc(=O)oc2C)cc1OC,8.6%
15,CC(C)c1nc(-c2ccccn2)no1,4.3%
16,CC(C)OC(=O)CN1C(=O)c2ccccc2C1=O,8.17%
17,COCCCNC(=O)c1ccc(CNS(=O)(=O)c2ccc(NC(C)=O)cc2)cc1,-9.1%
18,Cn1c(=O)n(C)c(=O)n(CC(=O)N2CCCCC2)c1=O,5.37%
19,Cc1ccccc1CN1CCN(CC(=O)NCc2ccccn2)C1=O,-3.92%
20,O=C(NCc1ccccc1)C1C(=O)N(Cc2ccccc2)C(=O)C1C1(O)CCCC1 (stereo not drawn),-8.01%
21,COCCNC(=O)CN1C(=O)CSc2ncccc21,2.28%
22,CCOc1ccc(NC(=O)CCC(=O)n2nc(C)cc2C)cc1,7.47%
23,CCN(CC)c1ccc(C(=O)OCC(=O)c2ccco2)cc1,4.69%
24,CC(C)C(c1nnnn1Cc1ccccc1)N1CCC(C(N)=O)CC1 (stereo not drawn),9.07%
25,Cc1ccc(-c2ccc(=O)n(CC(=O)NCCCN3CCCCC3)n2)cc1,5.27%

row,Structure (SMILES),inhibition
1,O=C(CCS(=O)(=O)Cc1ccccc1F)NCCCN1CCCCC1,2.74%
2,CNC(=O)C1CC(=O)N(Cc2ccc3c(c2)OCO3)C(=Nc2ccc(F)cc2)S1 (stereo not drawn),-0.38%
3,O=C(c1cccs1)N(C(=O)c1cccs1)c1ccccn1,4.36%
4,COc1ccccc1C1/C(=C(/O)c2ccc(C)cc2)C(=O)C(=O)N1Cc1ccco1 (stereo not drawn),10.3%
5,CC(c1ccccc1)n1c(NCCCn2ccnc2)nc2c1c(=O)[nH]c(=O)n2C (stereo not drawn),6.37%
6,Cc1ccc(NC(=O)NCC(c2cccnc2)N2CCOCC2)cc1 (stereo not drawn),6.82%
7,Nc1nonc1-c1nc2ccccc2n1Cc1ccc(F)cc1,1.54%
8,CC(=O)OCc1cc2cc(C)ccc2[nH]c1=O,8.56%
9,COC(=O)[C@H](Cc1ccccc1)NC(=O)Nc1ccc(S(N)(=O)=O)cc1,10.2%
10,Cc1ccc(NC(=O)CN(C)S(=O)(=O)c2cnc[nH]2)cc1C,6.13%
11,O=C1CC(c2ccccc2)C(=O)N1c1cccc(O)c1 (stereo not drawn),4.1%
12,Cc1noc(NS(=O)(=O)c2ccc(NC(=O)C34CCC(CC3)C4)cc2)c1C,3.43%
13,O=C(NCCc1ccccn1)c1ccc(COc2ccccc2)o1,5.1%
14,Cn1c(=O)cc(OCCCC(=O)N2CCN(Cc3ccc4c(c3)OCO4)CC2)c2ccccc21,14.1%
15,Nc1nnnn1/N=C/c1cccs1,0.8%
16,O=C1c2oc3ccc(Br)cc3c(=O)c2C(c2cccc(F)c2)N1CCO (stereo not drawn),2.5%
17,Cc1nnc(NC(=O)CSc2nccn2-c2cccc(C)c2C)s1,8.46%
18,COc1ccc(OC)c(NC(=O)CC(Cc2ccccc2OC)C(=O)O)c1 (stereo not drawn),4.42%
19,CCCOc1ccc(C2C(C(=O)c3ccc(C)o3)=C(O)C(=O)N2CCCn2ccnc2)cc1 (stereo not drawn),5.52%
20,c1ccc(CCc2nc(-c3ccncc3)no2)cc1,8.17%
21,O=C(CSc1n[nH]c(-c2cccnc2)n1)Nc1ccnc2ccccc12,11.1%
22,CC1CCN(Cc2nc3c(c(=O)n(C)c(=O)n3C)n2Cc2cccc3ccccc23)CC1,11.8%
23,COc1ccc(OC)c(C2N(c3ccccn3)C(=O)C3CCCN32)c1 (stereo not drawn),5.57%
24,Cc1nnc(SCC(=O)N2CCc3ccccc32)n1-c1ccccc1,5.59%
25,O=C1CSC(=O)N1CCOCCN1C(=O)CSC1=O,8.19%

row,Structure (SMILES),inhibition
1,c1ccc(-n2ncc3c(N4CCCC4)ncnc32)cc1,10.9%
2,CCOc1cc(-c2nc3cc(C)ccn3c2NCC2CCCO2)ccc1O (stereo not drawn),6.06%
3,COc1ccc(-c2nc(CS(=O)CC(=O)NCc3cccnc3)c(C)o2)cc1OC (stereo not drawn),-0.41%
4,COC(=O)c1ccc(NC(=O)CSc2nnc(CNc3ccc(OC)cc3)n2C)cc1,1.56%
5,O=C(CCCOc1ccccc1)Nc1cccc(C(=O)O)c1,5.97%
6,COc1cccc(C(CC(=O)NCCN2CCOCC2)NS(=O)(=O)c2ccc(C)cc2)c1OC (stereo not drawn),4.2%
7,O=C(O)C1OC(C(=O)O)C2C1C(F)(F)C2(F)F (stereo not drawn),3.61%
8,Cn1c(=O)c2c(nc(N3CCCCCC3)n2CC(=O)c2ccc(Br)cc2)n(C)c1=O,6.56%
9,CC(C)(C)c1cc(CN2CCN(CCC#N)CC2)cc(C(C)(C)C)c1O,2.69%
10,CCOc1ccc(NC(=O)CC2NCCNC2=O)cc1 (stereo not drawn),10.3%
11,Cc1nc(NC(CC(C)C)C(=O)O)c2nc(C)oc2n1 (stereo not drawn),-1.28%
12,CC(C)[C@H](NC(=O)Nc1ccc(S(N)(=O)=O)cc1)C(=O)O,3.2%
13,O=c1c2ccccc2oc2nc3n(c(=O)c12)CCCS3,4.21%
14,Cc1ccsc1C(=O)OCC(=O)c1cc2ccccc2o1,8.68%
15,CN(C)/C=C1/C(=O)Nc2ccccc21,12.9%
16,Cc1ccc(S(=O)(=O)N2C3C=CC(C3)C2C(=O)O)cc1 (stereo not drawn),8.4%
17,O=C(c1ccc2c(c1)N(Cc1ccc(F)cc1)C(=O)CS2)N1CCOCC1,-0.9%
18,O=C(CSc1ncccn1)NCCc1ccccc1,1.73%
19,O=C(Nc1cccc(Cl)c1)OCc1ccccn1,5.59%
20,O=C(CSc1nc2[nH]ncc2c(=O)n1-c1ccccc1)N1CCCc2ccccc21,-2.19%
21,Cc1csc(NC(=O)NC2(C(F)(F)F)Oc3ccccc3O2)n1,30.9% (active)
22,Cn1c2c(c(=O)n(C)c1=O)C1c3ccccc3OCC1C(C)(C)O2 (stereo not drawn),11.7%
23,O=C(CCCN1C(=O)CCC1=O)Nc1ccc(Cl)c(C(F)(F)F)c1,-1.3%
